{"source": "ChEMBL document CHEMBL3988442", "about": "“University of Dundee, Small-Polar-MMV Screening Library” (2021)", "note": "The whole screen tested about 48,000 compounds, of which about 13,000 (27%) showed an effect of 50% or more. Some of the results follow.", "data": [{"system": "Wolbachia pipientis", "experiment": "Anti-Wolbachia Cell-Based Screen", "assay_type": "functional", "set-up": "scale not given: in the data most compounds retested in dose-response had high values", "conditions": "5 µM", "units": {"Percent Effect": "%"}, "values": [{"smiles": "Cc1nc(CN2C[C@@H]3CCCO[C@@H]3[C@H](NC(=O)CC3CC3)C2)cs1.O=C(O)C(F)(F)F", "Percent Effect": -2.843}, {"smiles": "COc1cccc2c1OCC(C(=O)N1CCN(C3CCCC3)C(=O)C1)C2", "note": "(centres undefined)", "Percent Effect": -9.278}, {"smiles": "Cc1nnc([C@]23COC[C@H]2CN(Cc2cccs2)C3)o1.O=C(O)C(F)(F)F", "Percent Effect": 0.3646}, {"smiles": "COc1cccc(OC)c1C(C(=O)O)N(C)Cc1c(C)n[nH]c1C", "note": "(centres undefined)", "Percent Effect": -9.19}, {"smiles": "OCc1cc2ccccc2nc1NCC1CCN(CC(F)(F)F)C1", "note": "(centres undefined)", "Percent Effect": -4.701}, {"smiles": "CC(=O)c1cc(CN2C[C@H]3CC[C@@H]2CN(S(C)(=O)=O)C3)cs1", "Percent Effect": 11.24}, {"smiles": "C1CN(CCN2CCOCC2)CCN1", "Percent Effect": 96.42}, {"smiles": "Cn1nc2c(cc1=O)CN(CC(=O)Nc1ccc(Cl)cn1)CC2", "Percent Effect": -5.01}, {"smiles": "CNC(=O)CCc1cc(C)nc(C2CCCN2)c1", "note": "(centres undefined)", "Percent Effect": -6.068}, {"smiles": "CC(C)N1CCC(C(=O)N2CCCN(c3ccccc3)CC2)CC1", "Percent Effect": 106.5}, {"smiles": "CCc1cnc(NCc2nc(CSC)no2)nc1", "Percent Effect": 19.97}, {"smiles": "CC(=O)Nc1ccc(CN2CCc3[nH]cnc3C2c2ccc(C)o2)cc1", "note": "(centres undefined)", "Percent Effect": -0.8872}, {"smiles": "O=C(O)C(F)(F)F.O=S(=O)(C1CC1)N1CCO[C@H]2[C@H](OCCN3CCCC3)CC[C@@H]21", "Percent Effect": -18.3}, {"smiles": "Cc1ccccc1-c1cncc(C2CCN(C3CCOCC3)CC2)n1", "Percent Effect": 110.9}, {"smiles": "O=C(NCCN1CCOCC1)c1cc(COc2ccccc2F)[nH]n1", "Percent Effect": -10.47}, {"smiles": "Cc1cn2c(CN(C)C(=O)c3cnc(N)c(Cl)c3)c(C)nc2s1", "Percent Effect": 7.837}, {"smiles": "O=C1CN(Cc2cn(C3CCN(C4CSCCSC4)CC3)nn2)CCN1", "Percent Effect": 9.418}, {"smiles": "COC(=O)c1cccc(S(=O)(=O)Nc2ccc(F)c(C(N)=O)c2)c1", "Percent Effect": -1.482}, {"smiles": "CN(C)CCN1CCCC12CCN(C(=O)c1ccco1)CC2.O=C(O)C(F)(F)F.O=C(O)C(F)(F)F", "Percent Effect": 96.22}, {"smiles": "Cc1cnc(CN(C)C2CCN(Cc3nnc(C4CC4)o3)C2)o1", "note": "(centres undefined)", "Percent Effect": 131.1}, {"smiles": "O=C(Nc1nc2c(s1)CCC2)NC1CCCC1", "Percent Effect": 91.02}, {"smiles": "CC(=O)N[C@H]1CN(CC(=O)NCc2ccccc2C)C[C@@H]1C(C)C", "Percent Effect": -0.9175}, {"smiles": "COC(=O)[C@H](C)NC(=O)Cc1c(C)nc2cc(=O)[nH]n2c1C", "Percent Effect": -6.844}, {"smiles": "Cc1ccc(N2N=C(C(=O)O)S(=O)(=O)c3cccnc32)cc1", "Percent Effect": 88.09}, {"smiles": "CCn1cnnc1C1CCN(C(=O)COc2ccccc2OC)CC1", "Percent Effect": 7.042}, {"smiles": "CC(C)CN1C(=O)CO[C@@H]2CN(C(=O)C3CCOCC3)C[C@H]21", "Percent Effect": -22.5}, {"smiles": "O=C(NCC(O)COc1ccccc1)C1(c2ccc(F)cc2)CC1", "note": "(centres undefined)", "Percent Effect": -6.241}, {"smiles": "CCCc1cc(NCc2ccc(CO)cc2)n2nccc2n1", "Percent Effect": -5.904}, {"smiles": "CN(C)CC1(O)CCN(C(=O)c2cnc(-c3ccccn3)nc2)C1", "note": "(centres undefined)", "Percent Effect": -10.46}, {"smiles": "CC(C)(C)C(=O)NCC(=O)NC1CC(c2cccc(Cl)c2)C1", "note": "(centres undefined)", "Percent Effect": -7.236}, {"smiles": "CCn1ccc2ccnc(CC3CN(C(=O)Cn4ccnc4C)C3)c21.O=CO", "Percent Effect": 124.4}, {"smiles": "Cc1cc(C)c(CCNC(=O)CN2CCCN(C(N)=O)CC2)c(C)c1", "Percent Effect": 7.662}, {"smiles": "N#Cc1ccc(CSCCN2CCOCC2)cc1", "Percent Effect": -1.754}, {"smiles": "O=S(=O)(NCCn1ccc(-c2ccncc2)n1)C1CC1", "Percent Effect": -3.151}, {"smiles": "CS(=O)(=O)CC1CCCN(c2ncnc3c2Cc2ccccc2OC3)C1", "note": "(centres undefined)", "Percent Effect": 8.787}, {"smiles": "COCC1(NC(=O)Nc2nc(C)ns2)CCCC1", "Percent Effect": -4.167}, {"smiles": "C1CC(CN2C[C@H]3CC[C@@H]2CN(Cc2noc(C4CCCC4)n2)C3)C1", "Percent Effect": -8.86}, {"smiles": "CN(C)C1Cc2ccccc2N(S(=O)(=O)c2cccc(C#N)c2)C1", "note": "(centres undefined)", "Percent Effect": -17.15}, {"smiles": "COc1ccnc(CN2CCCC(CCc3ccccc3)C2)c1OC", "note": "(centres undefined)", "Percent Effect": -14.6}, {"smiles": "CN(CC(=O)NCC(CCO)c1ccccc1)C(=O)OC(C)(C)C", "note": "(centres undefined)", "Percent Effect": 2.407}, {"smiles": "O=C(CN1CCCC1COc1ccccc1)NCc1ccccn1", "note": "(centres undefined)", "Percent Effect": 90.25}, {"smiles": "CN(Cc1ccccc1)CC(C)(C)NC(=O)c1ccon1", "Percent Effect": 7.047}, {"smiles": "CC(C)N(C)Cc1cc(=O)n2c(n1)CN(C(=O)c1cnccn1)CCC2", "Percent Effect": 114.9}, {"smiles": "O=C(c1cccnc1SCc1ccccc1)N1CC[C@@H](O)C1", "Percent Effect": 159.2}, {"smiles": "OC1(CNc2ccc(Br)cn2)CCC1", "Percent Effect": -10.9}, {"smiles": "COc1ccc2cc(CN(C)CCc3cn[nH]c3)c(=O)[nH]c2c1", "Percent Effect": -3.299}, {"smiles": "CC(C)C1CN(C(=O)c2cccs2)CCS1", "note": "(centres undefined)", "Percent Effect": -18.38}, {"smiles": "Cc1nn(C)c(C)c1-c1cnc(CC2CCNCC2)cn1", "Percent Effect": 154.2}, {"smiles": "CCc1ncc(C(=O)NCCNc2ccncc2)s1", "Percent Effect": 82.39}]}]}
